Results on 13 molecules are retold here after PubChem BioAssay (Tox21).

Test [1] can be described thus: qHTS assay to identify small molecule antagonists of the thyroid receptor (TR) signaling pathway (AID 743065). Further: series mostly up to about 70 µM; nearly all actives have a fitted effect of over 55% in size. In short, it runs like this:
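Antagonism measured as loss of luciferase signal in GH3 cells stably carrying a TRE-luciferase reporter, co-treated with compound and T3 (1 nM final) for 23.5 h at 37 C. Viability was read in the same well by CellTiter-Fluor.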
On the technique in general: qHTS replaces the single test concentration by a dilution series.

Test [2] deals with thyroid hormone receptor (rat, GH3 cells). Nature of the test: qHTS assay to identify small molecule agonists of the thyroid receptor (TR) signaling pathway (AID 743066; calls by dose curve).
In test [3] the target is Estrogen receptor (Homo sapiens) (UniProt P03372). The test is described as follows: qHTS assay to identify small molecule antagonists of the estrogen receptor alpha (ER-alpha) signaling pathway (AID 743069; active means well fitted curve in the direction sought with a large enough effect in the signal ratio in the repeat runs, not every such curve was filed as active; the % refers to the signal ratio). In short, it runs like this:
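Compound effects are measured against 17beta-estradiol stimulation in HEK293 cells with a UAS-controlled beta-lactamase reporter for ER-alpha. Exposure lasts 18 hr at 37C; LiveBLAzer B/G FRET substrate follows for 2 hr at room temperature.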

Test [4] can be described thus: qHTS assay to identify small molecule antagonists of the estrogen receptor alpha (ER-alpha) signaling pathway - cell viability counter screen (AID 743074; calls by dose curve;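 further: HEK293 cells carrying ER-alpha-UAS-bla reporter stimulated with 17beta-estradiol; nearly all actives have a fitted effect of over 45% in size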).
In test [5] the target is Estrogen receptor (Homo sapiens) (UniProt P03372). Nature of the test: qHTS assay to identify small molecule agonists of the estrogen receptor alpha (ER-alpha) signaling pathway (AID 743075; calls by dose curve).
Sequence of Estrogen receptor (Homo sapiens) (P03372 whole entry, looked up): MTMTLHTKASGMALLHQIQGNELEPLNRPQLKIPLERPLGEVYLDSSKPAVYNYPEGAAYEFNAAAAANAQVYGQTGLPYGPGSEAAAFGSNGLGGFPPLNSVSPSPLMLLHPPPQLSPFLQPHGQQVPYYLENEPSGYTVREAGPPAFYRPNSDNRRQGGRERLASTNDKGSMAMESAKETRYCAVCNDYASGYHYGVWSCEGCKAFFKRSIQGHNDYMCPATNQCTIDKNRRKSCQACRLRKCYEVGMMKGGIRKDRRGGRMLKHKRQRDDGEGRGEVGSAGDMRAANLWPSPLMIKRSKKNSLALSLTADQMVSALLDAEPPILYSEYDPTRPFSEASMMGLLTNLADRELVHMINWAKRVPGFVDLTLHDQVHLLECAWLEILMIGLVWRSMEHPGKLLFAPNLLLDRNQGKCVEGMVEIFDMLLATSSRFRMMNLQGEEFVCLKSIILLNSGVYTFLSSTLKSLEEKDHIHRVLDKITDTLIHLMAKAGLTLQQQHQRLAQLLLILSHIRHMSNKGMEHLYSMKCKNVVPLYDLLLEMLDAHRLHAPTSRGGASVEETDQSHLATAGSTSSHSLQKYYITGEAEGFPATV
The target is the same in test [6]. Nature of the test: qHTS assay to identify small molecule agonists of the estrogen receptor alpha (ER-alpha) signaling pathway using the BG1 cell line (AID 743079). Further: nearly all actives have a fitted effect of over 20% in size. Further: potency means the concentration at half of the fitted maximal effect.
Test [7] can be described thus: qHTS assay to identify small molecule antagonists of the estrogen receptor alpha (ER-alpha) signaling pathway using the BG1 cell line (AID 743080; calls by dose curve;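 further: BG1 cells stimulated with 17beta-estradiol alongside compound; series mostly up to about 70 µM; nearly all actives have a fitted effect of over 25% in size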). In short, it runs like this: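 Luciferase inhibition measured with ONE-Glo after 30 min at RT in BG1Luc4E2 cells given test compounds and 17beta-estradiol for 21.5 h at 37 C; CellTiter-Fluor viability read in the same wells beforehand.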

Test [8] is described as follows: qHTS assay to identify small molecule antagonists of the estrogen receptor alpha (ER-alpha) signaling pathway using the BG1 cell line - cell viability counter screen (AID 743081).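 Further: compound given together with 17beta-estradiol as the ER stimulus; nearly all actives have a fitted effect of over 45% in size.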 Further: potency means the concentration at half of the fitted maximal effect.
A short description of test [9]: qHTS assay to identify aromatase inhibitors - cell viability counter screen (AID 743084).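 Further: cells stimulated with testosterone during compound exposure; nearly all actives have a fitted effect of over 55% in size.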 Further: potency means the concentration at half of the fitted maximal effect.
Test [10] is described as follows: qHTS assay to identify small molecule that activate the aryl hydrocarbon receptor (AhR) signaling pathway - cell viability counter screen (AID 743086). Further: nearly all actives have a fitted effect of over 45% in size. Further: potency means the concentration at half of the fitted maximal effect. In short, it runs like this: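 Cytotoxicity counter screen: CellTiter-Fluor signal (30 min, 37 C) in 4000 HepG2 cells/well carrying the DRE-luciferase reporter, following 24 h compound exposure at 37 C.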
The target of test [11] is Peroxisome proliferator-activated receptor gamma (Homo sapiens) (UniProt P37231). The test is described as follows: qHTS assay to identify small molecule agonists of the peroxisome proliferator-activated receptor gamma (PPARg) signaling pathway (AID 743094; active means well fitted activation curve with a large enough effect in the signal ratio in the repeat runs, not every such curve was filed as active; the % refers to the signal ratio). The procedure, abridged:
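Beta-lactamase FRET fluorescence was the read-out after a 1 h room-temperature substrate step, following 17 h compound treatment at 37C of HEK293H cells expressing a UAS-driven bla reporter responsive to PPARg.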

Test [12] in a line: qHTS assay to identify small molecule antagonists of the peroxisome proliferator-activated receptor gamma (PPARg) signaling pathway - cell viability counter screen (AID 743194). Further: nearly all actives have a fitted effect of over 55% in size. The procedure, abridged:
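Viability was measured as CellTiter-Glo luminescence in GeneBLAzer PPARg UAS-bla HEK293H cells. These cells had been exposed 17 h at 37 C to compounds together with rosiglitazone at 50 nM final, with the beta-lactamase readout taken in the same wells.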

A short description of test [13]: qHTS assay for small molecule agonists of the antioxidant response element (ARE) signaling pathway (AID 743202; active means well fitted activation curve with a large enough effect in the signal ratio in the repeat runs, not every such curve was filed as active; the % refers to the signal ratio). The procedure, abridged: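 An ARE-responsive beta-lactamase gene stably integrated in HepG2 cells serves as reporter. After 5 h plating and 16 h compound incubation at 37 C, fluorescence of the B/G FRET substrate was measured.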
The nature of test [14]: qHTS assay for small molecule agonists of the antioxidant response element (ARE) signaling pathway - cell viability counter screen (AID 743203; calls by dose curve; further: nearly all actives have a fitted effect of over 55% in size). The procedure, abridged:
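HepG2 cells carrying ARE-driven beta-lactamase; 2,000 cells/well; 5 hrs plating; compound pinned from DMSO; 16 hrs 37C/5% CO2; CellTiter-Glo added; 30 min RT; luminescence.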

Test [15] is described as follows: qHTS assay for small molecule activators of the heat shock response signaling pathway - cell viability counter screen (AID 743209). Further: nearly all actives have a fitted effect of over 50% in size. In short, it runs like this: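 Luminescence from CellTiter-Glo, added after the beta-lactamase FRET read, gave the viability signal. Cells were HSE-bla HeLa treated with DMSO-dissolved compounds for 5 h at 37 C following overnight plating.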

Test [16] in a line: qHTS assay for small molecule activators of the heat shock response signaling pathway (AID 743210; active means well fitted activation curve with a large enough effect in the signal ratio in the repeat runs, with a control signal flat, not every such curve was filed as active; the % refers to the signal ratio;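 further: HeLa cells with beta-lactamase reporter driven by heat shock elements; series mostly up to about 63 µM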). The procedure, abridged:
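In HSE-bla HeLa cells, 5 h compound incubation (37 C) precedes addition of LiveBLAzer B/G substrate; after 2.5 h at room temperature, fluorescence intensity indicates reporter induction.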

Test [17] in a line: qHTS assay to identify small molecule agonists of the peroxisome proliferator-activated receptor delta (PPARd) signaling pathway - cell viability counter screen (AID 743211). Further: nearly all actives have a fitted effect of over 55% in size. The procedure, abridged: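 Read-out: CellTiter-Glo luminescence, 30 min RT, measured in the same wells as the beta-lactamase reporter. Cells: GeneBLAzer PPAR delta UAS-bla HEK293H, 3000 cells/well, compound exposure 17 h at 37C.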

For a further test, the target named is Aromatase (Homo sapiens) (UniProt P11511). The test is described as follows: qHTS assay to identify aromatase inhibitors (AID 743083).
Sequence of Aromatase (Homo sapiens) (P11511 whole entry, looked up): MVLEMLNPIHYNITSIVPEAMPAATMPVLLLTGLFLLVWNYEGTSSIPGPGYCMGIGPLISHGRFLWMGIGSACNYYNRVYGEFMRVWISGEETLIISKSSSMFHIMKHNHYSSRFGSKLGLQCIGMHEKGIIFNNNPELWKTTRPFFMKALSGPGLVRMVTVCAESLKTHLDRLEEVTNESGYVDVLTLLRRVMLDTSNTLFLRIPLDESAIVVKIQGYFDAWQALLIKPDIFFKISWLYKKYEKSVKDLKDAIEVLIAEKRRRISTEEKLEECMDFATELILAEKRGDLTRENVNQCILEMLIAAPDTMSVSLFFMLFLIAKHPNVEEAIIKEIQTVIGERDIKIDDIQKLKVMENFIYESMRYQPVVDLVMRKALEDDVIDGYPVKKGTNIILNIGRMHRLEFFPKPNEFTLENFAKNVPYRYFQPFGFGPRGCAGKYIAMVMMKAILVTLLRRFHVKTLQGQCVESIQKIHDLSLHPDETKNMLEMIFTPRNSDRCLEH
Test [18] deals with Aryl hydrocarbon receptor (Homo sapiens) (UniProt P35869). The test is described as follows: qHTS assay to identify small molecule that activate the aryl hydrocarbon receptor (AhR) signaling pathway (AID 743085).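 Further: HG2L7.5c1 human HepG2 liver cells with stably integrated DRE-driven firefly reporter; series mostly up to about 70 µM; nearly all actives have a fitted effect of over 15% in size.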 The procedure, abridged:
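Luminescence read-out: ONE-Glo reagent, 30 min at room temperature, in HG2L7.5c1 HepG2 reporter cells treated 24 h at 37C. Viability was measured beforehand by CellTiter-Fluor fluorescence after 30 min at 37C.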

Test [19] concerns the target Peroxisome proliferator-activated receptor gamma (Homo sapiens) (UniProt P37231). Nature of the test: qHTS assay to identify small molecule antagonists of the peroxisome proliferator-activated receptor gamma (PPARg) signaling pathway (AID 743191; calls by dose curve; further: series mostly up to about 63 µM; nearly all actives have a fitted effect of over 30% in size). In short, it runs like this:
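Beta-lactamase reporter under UAS control in HEK293H PPARg-bla cells; compound treatment 17 h at 37C. Read-out: fluorescence intensity after 1 h room-temperature incubation with LiveBLAzer B/G FRET substrate.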

Structures are written as SMILES. Where “and” joins values, the source holds several entries; their conditions need not be identical. Identical values can stand only once. Inconclusive results are not listed. More than one record can exist for a structure, and the calls need not agree. Calls of active or inactive are those of the source. Unless noted, the call rests on the fitted dose curve; in most records, active means well fitted curve in the direction sought with a large enough effect in the repeat runs; inconclusive means weak or mixed curves; inactive means no such curve, though single readings can be large; an effect the other way counts as inactive or inconclusive.

Sequence of Peroxisome proliferator-activated receptor gamma (Homo sapiens) (P37231 whole entry, looked up): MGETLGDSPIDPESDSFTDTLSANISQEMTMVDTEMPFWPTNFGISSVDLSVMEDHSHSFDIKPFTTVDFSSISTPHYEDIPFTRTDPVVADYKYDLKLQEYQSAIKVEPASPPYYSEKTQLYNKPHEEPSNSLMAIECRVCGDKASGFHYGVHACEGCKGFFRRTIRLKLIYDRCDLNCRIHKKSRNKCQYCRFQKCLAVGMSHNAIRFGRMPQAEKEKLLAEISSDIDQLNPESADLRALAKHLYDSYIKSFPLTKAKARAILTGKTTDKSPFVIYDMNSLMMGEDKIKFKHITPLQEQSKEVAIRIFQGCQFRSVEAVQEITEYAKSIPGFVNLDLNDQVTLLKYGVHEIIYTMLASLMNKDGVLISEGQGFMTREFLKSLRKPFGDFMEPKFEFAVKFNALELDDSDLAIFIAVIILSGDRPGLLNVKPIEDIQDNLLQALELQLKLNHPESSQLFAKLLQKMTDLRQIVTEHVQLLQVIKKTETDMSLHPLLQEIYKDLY
Sequence of Aryl hydrocarbon receptor (Homo sapiens) (P35869 whole entry, looked up): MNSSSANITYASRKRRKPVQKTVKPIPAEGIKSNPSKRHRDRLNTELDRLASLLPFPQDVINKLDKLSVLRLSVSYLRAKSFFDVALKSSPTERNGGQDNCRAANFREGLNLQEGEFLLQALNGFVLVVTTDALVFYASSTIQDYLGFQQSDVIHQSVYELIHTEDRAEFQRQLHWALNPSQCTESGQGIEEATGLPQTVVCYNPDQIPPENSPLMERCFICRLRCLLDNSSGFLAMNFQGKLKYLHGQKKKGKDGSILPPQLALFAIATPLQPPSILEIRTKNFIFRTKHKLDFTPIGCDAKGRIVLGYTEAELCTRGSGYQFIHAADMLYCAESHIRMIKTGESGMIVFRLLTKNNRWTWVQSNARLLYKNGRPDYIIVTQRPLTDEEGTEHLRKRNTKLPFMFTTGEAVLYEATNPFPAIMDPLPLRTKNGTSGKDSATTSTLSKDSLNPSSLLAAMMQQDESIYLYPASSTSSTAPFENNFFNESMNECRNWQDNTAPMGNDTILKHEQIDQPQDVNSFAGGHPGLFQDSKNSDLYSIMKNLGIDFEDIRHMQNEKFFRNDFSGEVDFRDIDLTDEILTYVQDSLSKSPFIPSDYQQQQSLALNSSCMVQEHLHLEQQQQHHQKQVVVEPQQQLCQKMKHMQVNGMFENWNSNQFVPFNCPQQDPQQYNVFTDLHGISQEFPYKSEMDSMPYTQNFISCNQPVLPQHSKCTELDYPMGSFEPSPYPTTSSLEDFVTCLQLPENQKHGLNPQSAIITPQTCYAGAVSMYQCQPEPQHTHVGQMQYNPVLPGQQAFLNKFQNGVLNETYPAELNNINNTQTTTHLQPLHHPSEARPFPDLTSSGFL

Take `NS(=O)(=O)c1cc(C(=O)O)c(NCc2ccco2)cc1Cl`: the Potency entry in test [1], in test [2], in test [3], in test [4], in test [5] and in test [7] was “inactive” throughout. Further, the Potency entry in [8], in test [9], in test [10] and in test [13] was “inactive” throughout. For the same molecule, the Potency in test [6] is 15 µM (active). Also, the molecule was called inactive in test [11], in test [12], in test [14], in [15], in [16] and in test [17].

Take `C[C@]12C=CC(=O)C=C1CC[C@@H]1[C@@H]2[C@@H](O)C[C@@]2(C)[C@H]1CC[C@]2(O)C(=O)CO`: the Potency entry in test [1], in test [2], in test [4], in [5], in test [6] and in [8] was “inactive” each time. In addition, the Potency entry (with Aromatase (Homo sapiens); in [9]; in test [18]; in test [10]; in [13]) was “inactive” throughout. In addition, the result in test [12], in test [14], in test [15], in test [16] and in test [17] was inactive.

On to `O=C(O)c1cccc([N+](=O)[O-])c1`, for which the Potency result (in [1]; in test [2]; in test [4]; in [8]; with Aromatase (Homo sapiens); in test [9]) was “inactive” throughout. The Potency entry in [18], in test [10] and in test [13] was “inactive” each time. Moreover, the molecule was called inactive in [12], in test [14], in test [15], in [16] and in test [17].

Take `O=C(C1CCCCC1)N1CC(=O)N2CCc3ccccc3C2C1` (stereo not given): the Potency result (in [1]; in [2]; in test [4]; in test [8]; in the test with Aromatase (Homo sapiens); in [9]) was “inactive” each time. The Potency result in test [18], in test [10] and in [13] was “inactive” in each case. In addition, the outcome in [11], in test [12], in test [14], in test [15], in test [16] and in test [17] was inactive.

On to `O=C(O)c1cc(N=Nc2ccc(S(=O)(=O)Nc3ccccn3)cc2)ccc1O`, for which the Potency entry (in [4]; with Aromatase (Homo sapiens); in test [18]; in test [13]) was “inactive” in each case. In addition, the Potency is 34.5 µM (active) in [8]; 34.5 µM (active) and 30.6 µM (active) in test [9]; “inactive and 27.4 µM (active) and 30.6 µM (active)” in test [10]. In addition, the molecule was classed as inactive in test [11], in test [12], in [14], in test [15], in test [16] and in test [17].

On to `C1N2CN3CN1CN(C2)C3`, for which the Potency result (in test [1]; in test [2]; in test [4]; in test [8]; with Aromatase (Homo sapiens); in [9]) was “inactive” each time. Further, the Potency entry in test [18], in test [10] and in test [13] was “inactive” each time. The molecule was called inactive in test [11], in test [12], in test [14], in [15], in test [16] and in test [17].

For `O=C(c1ccccc1)c1ccccc1`, the Potency result (in test [4]; in test [8]; with Aromatase (Homo sapiens); in [9]; in test [18]; in test [10]) was “inactive” each time. In test [13], the Potency entry is “inactive”. The molecule was classed as inactive in test [12], in test [14], in test [15], in test [16] and in [17].

`CCOc1ccc(NC(=O)CC(C)O)cc1` (stereo not given): the Potency entry (in [1]; in test [2]; in test [4]; in [8]; with Aromatase (Homo sapiens); in [9]) was “inactive” in each case. Besides, the Potency entry in test [18], in test [10] and in test [13] was “inactive” in each case. The result in test [11], in [12], in test [14], in [15], in test [16] and in test [17] was inactive.

As for `O=C(O)/C=C\C(=O)O`, the molecule was classed as inactive in test [12], in test [14], in test [15], in test [16] and in test [17]. The Potency entry in test [13] was “inactive”.

For `O=C(O)c1cccnc1`, the Potency entry (in test [1]; in test [2]; in [4]; in test [8]; with Aromatase (Homo sapiens); in test [9]) was “inactive” in each case. The Potency entry in [18], in [10] and in test [13] was “inactive” each time. Besides, the molecule was classed as inactive in test [12], in [14], in test [15], in test [16] and in test [17].

As to `OCCc1ccccc1`, the Potency result (in [1]; in [2]; in test [4]; in test [8]; with Aromatase (Homo sapiens); in [9]) was “inactive” in each case. The Potency entry in [18], in [10] and in [13] was “inactive” throughout. The result in [11], in test [19], in test [12], in [14], in [15] and in [16] was inactive. The outcome in test [17] was inactive.

On to `CC(C)[C@@H]1CC[C@@H](C)C[C@H]1O`, for which the Potency entry (in test [1]; in test [2]; in test [4]; in [8]; in the test with Aromatase (Homo sapiens); in test [9]) was “inactive” throughout. For the same molecule, the Potency entry in test [18], in test [10] and in [13] was “inactive” throughout. Also, the molecule was called inactive in test [11], in test [12], in test [14], in test [15] and in [17].

With `CC(O)CN(CCN(CC(C)O)CC(C)O)CC(C)O` (stereo not given), the Potency result (in test [4]; in test [8]; with Aromatase (Homo sapiens); in test [9]; in test [18]; in test [10]) was “inactive” in each case. In test [13], the Potency result is “inactive”. The outcome in [11], in [12], in test [14], in test [15], in test [16] and in test [17] was inactive.
